Where “and” joins values, the source holds several entries; their conditions need not be identical. Equal entries are not always repeated.

The target in experiment [1] is T1, Serine/threonine-protein kinase D2 (Homo sapiens) (UniProt Q9BZL6).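 Note: mean value of PRKD2 inhibition, from the GSK PKIS screening panel.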
T1 sequence (whole entry): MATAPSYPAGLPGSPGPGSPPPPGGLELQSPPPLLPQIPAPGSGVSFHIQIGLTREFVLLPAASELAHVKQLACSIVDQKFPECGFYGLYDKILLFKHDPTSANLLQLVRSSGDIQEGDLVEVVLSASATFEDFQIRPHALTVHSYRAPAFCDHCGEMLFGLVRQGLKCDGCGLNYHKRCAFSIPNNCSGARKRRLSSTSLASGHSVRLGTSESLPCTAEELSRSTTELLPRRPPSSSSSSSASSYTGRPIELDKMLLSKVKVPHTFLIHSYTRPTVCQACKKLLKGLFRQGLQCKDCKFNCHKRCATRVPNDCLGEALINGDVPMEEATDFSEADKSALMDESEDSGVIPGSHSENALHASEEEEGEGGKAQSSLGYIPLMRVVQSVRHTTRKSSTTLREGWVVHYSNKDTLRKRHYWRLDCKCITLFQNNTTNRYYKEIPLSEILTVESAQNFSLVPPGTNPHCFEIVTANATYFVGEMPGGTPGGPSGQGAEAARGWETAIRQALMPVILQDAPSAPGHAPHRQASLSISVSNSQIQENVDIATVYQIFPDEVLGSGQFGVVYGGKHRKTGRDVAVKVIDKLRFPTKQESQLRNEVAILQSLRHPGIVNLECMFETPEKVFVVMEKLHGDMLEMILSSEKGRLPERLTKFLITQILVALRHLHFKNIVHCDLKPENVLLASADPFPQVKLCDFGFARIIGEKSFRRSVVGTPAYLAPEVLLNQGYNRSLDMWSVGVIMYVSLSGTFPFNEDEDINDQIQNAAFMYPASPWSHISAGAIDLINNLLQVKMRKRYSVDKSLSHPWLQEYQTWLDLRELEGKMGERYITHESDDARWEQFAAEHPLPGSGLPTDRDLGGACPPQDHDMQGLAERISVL
The note with it: at 1 µM.

The target in experiment [2] is T2, Serine/threonine-protein kinase D3 (Homo sapiens) (UniProt O94806).
T2 sequence (whole entry): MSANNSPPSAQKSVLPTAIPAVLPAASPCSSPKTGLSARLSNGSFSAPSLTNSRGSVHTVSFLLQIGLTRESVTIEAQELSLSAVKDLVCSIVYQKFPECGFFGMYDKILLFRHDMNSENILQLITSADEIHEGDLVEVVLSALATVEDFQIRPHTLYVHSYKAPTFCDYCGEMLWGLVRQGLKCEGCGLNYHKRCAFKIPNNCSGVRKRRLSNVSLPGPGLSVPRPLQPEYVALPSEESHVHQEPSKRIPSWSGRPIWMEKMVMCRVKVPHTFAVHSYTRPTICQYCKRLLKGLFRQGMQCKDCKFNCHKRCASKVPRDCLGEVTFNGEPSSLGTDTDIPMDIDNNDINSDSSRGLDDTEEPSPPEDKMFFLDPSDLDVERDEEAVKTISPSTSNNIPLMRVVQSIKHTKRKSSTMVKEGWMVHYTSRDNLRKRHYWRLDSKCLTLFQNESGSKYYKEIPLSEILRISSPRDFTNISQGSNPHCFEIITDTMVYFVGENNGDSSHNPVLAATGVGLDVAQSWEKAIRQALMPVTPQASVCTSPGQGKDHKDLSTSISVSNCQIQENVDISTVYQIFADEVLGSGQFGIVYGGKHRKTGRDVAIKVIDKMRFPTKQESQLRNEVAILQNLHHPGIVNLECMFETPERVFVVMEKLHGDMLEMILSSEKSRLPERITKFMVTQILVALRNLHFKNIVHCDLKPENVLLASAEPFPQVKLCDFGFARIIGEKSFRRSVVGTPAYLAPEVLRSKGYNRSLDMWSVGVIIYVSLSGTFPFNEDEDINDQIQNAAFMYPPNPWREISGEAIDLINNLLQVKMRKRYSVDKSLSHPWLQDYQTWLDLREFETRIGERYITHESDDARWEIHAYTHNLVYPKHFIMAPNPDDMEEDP
The note with it: at 0.1 µM.

The target in experiment [3] is T2, Serine/threonine-protein kinase D3 (Homo sapiens). Particulars: at 1 µM.
For experiment [4], the target named is T3, cGMP-dependent protein kinase 1 (Homo sapiens) (UniProt Q13976).
T3 sequence (whole entry): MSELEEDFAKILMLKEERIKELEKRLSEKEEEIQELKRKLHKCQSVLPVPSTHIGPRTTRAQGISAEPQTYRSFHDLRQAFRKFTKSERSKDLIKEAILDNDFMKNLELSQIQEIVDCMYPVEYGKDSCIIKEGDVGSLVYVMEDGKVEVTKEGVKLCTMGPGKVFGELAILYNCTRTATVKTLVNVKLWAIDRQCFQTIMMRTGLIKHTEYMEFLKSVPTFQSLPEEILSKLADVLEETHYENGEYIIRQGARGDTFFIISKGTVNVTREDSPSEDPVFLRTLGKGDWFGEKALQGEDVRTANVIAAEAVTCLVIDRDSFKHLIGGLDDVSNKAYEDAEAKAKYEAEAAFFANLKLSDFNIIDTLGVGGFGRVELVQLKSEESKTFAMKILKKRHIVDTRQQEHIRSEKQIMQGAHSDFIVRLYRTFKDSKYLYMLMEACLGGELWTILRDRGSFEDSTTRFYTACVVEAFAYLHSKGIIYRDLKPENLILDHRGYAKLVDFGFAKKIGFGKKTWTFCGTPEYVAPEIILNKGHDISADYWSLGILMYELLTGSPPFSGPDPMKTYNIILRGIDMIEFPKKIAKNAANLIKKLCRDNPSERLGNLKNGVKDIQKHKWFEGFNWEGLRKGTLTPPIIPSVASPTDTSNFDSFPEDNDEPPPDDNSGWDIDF
Particulars: at 0.1 µM.

In experiment [5] the target is T3, cGMP-dependent protein kinase 1 (Homo sapiens). The note with it: at 1 µM.
For experiment [6], the target named is T4, cGMP-dependent protein kinase 2 (Homo sapiens) (UniProt Q13237).
T4 sequence (whole entry): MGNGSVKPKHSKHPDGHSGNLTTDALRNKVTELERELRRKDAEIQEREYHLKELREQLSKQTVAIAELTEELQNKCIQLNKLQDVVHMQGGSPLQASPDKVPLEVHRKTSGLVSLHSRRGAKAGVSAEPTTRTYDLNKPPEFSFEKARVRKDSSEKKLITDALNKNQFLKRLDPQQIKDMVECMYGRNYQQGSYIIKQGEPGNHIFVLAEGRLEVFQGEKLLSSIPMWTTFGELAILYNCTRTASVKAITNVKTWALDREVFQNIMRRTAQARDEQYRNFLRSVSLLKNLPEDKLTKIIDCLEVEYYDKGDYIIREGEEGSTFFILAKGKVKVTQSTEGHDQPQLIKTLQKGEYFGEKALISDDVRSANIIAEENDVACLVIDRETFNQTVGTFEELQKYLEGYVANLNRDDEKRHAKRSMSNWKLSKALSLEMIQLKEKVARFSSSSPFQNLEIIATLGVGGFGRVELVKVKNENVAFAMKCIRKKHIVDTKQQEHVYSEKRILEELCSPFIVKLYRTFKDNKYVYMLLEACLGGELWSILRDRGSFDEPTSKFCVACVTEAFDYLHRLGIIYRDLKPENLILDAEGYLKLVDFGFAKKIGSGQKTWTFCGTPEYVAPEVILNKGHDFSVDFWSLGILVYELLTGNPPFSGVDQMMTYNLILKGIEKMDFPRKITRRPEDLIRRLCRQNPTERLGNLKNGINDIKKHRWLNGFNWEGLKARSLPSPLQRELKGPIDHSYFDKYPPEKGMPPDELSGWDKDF
The note with it: at 0.1 µM.

Experiment [7] addresses T4, cGMP-dependent protein kinase 2 (Homo sapiens). Particulars: at 1 µM.
For experiment [8], the target named is T5, cAMP-dependent protein kinase catalytic subunit PRKX (Homo sapiens) (UniProt P51817).
T5 sequence (whole entry): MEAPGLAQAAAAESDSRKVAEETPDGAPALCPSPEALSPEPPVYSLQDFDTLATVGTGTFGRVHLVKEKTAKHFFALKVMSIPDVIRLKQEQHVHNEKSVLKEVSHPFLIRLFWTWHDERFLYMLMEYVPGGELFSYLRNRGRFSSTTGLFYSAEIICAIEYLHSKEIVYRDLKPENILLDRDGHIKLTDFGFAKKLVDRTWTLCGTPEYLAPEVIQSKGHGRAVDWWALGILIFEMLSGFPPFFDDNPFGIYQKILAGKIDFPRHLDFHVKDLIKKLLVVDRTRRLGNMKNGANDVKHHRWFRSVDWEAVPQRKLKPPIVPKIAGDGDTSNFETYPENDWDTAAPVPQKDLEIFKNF
The note with it: at 0.1 µM.

Experiment [9] addresses T5, cAMP-dependent protein kinase catalytic subunit PRKX (Homo sapiens). Particulars: at 1 µM.
Experiment [10] has as its target Rho-associated protein kinase 1 (Homo sapiens) (UniProt Q13464). The note with it: at 0.1 µM.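 Note: values are mean percent inhibition of ROCK1.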

Rho-associated protein kinase 1 (Homo sapiens), sequence (Q13464 2-1354 limits assumed): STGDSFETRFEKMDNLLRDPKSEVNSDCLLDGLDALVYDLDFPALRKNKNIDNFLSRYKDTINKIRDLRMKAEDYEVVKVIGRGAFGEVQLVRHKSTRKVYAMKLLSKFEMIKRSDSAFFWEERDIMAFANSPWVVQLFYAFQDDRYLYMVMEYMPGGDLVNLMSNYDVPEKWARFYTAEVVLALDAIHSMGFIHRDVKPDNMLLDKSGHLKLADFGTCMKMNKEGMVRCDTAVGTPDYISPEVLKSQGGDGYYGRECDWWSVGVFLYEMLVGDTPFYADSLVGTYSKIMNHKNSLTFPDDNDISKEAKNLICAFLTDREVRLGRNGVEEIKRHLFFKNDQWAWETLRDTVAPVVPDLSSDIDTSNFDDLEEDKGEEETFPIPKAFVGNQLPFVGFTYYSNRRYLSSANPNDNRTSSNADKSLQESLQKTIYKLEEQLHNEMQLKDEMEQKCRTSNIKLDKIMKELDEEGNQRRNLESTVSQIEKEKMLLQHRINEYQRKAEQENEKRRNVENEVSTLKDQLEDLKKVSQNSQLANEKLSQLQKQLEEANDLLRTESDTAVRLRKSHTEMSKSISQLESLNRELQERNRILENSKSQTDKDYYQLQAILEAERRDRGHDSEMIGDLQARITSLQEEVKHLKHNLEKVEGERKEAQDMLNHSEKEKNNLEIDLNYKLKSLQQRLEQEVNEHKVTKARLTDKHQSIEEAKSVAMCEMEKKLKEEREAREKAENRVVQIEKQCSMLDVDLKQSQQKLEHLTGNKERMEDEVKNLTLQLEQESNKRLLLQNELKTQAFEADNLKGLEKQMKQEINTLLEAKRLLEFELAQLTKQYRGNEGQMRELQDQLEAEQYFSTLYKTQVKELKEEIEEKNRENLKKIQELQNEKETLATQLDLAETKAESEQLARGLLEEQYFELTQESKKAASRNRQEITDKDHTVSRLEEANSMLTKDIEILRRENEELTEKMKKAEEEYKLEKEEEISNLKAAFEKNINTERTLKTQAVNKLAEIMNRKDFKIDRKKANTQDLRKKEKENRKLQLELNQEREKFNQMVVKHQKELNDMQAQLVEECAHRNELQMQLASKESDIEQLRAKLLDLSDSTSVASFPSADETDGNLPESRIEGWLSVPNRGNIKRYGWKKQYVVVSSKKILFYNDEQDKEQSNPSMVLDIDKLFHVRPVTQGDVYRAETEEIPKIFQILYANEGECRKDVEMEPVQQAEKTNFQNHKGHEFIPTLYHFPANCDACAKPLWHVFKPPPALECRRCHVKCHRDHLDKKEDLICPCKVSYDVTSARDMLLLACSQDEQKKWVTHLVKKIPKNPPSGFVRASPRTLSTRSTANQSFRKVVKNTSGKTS

`COc1cc(Nc2ncc(-c3ccccc3)o2)cc(OC)c1`: the inhibition in [1] came out at 1.86%; in experiment [2], 5.05%; in [3] it was 4.51%; in experiment [4] it was 1.76%; in [5], 1.96%; in experiment [6] it was 1.74%. The inhibition was determined as 2.19% in experiment [7], 0.91% in [8], 4.53% in experiment [9] and 2.5% in experiment [10].

Regarding `CNC(=O)c1sc(-n2cnc3cc(OC)c(OC)cc32)cc1OCc1ccccc1C(F)(F)F`, the inhibition in [1] amounted to 4.27%; in experiment [2], 4.09%; in experiment [3] it was 4.54%; in experiment [4], 2.58%; in [5], 2.12%; in [6] it was 1.27%. The inhibition was 1.38% in [7], 2.66% in experiment [8], 1.17% in [9] and 0.61% in experiment [10].

For the molecule `O=C(O[C@H]1CN[C@H](C#Cc2cc3ncnc(Nc4ccc(OCc5cccc(F)c5)c(Cl)c4)c3s2)C1)N1CCOCC1`, the inhibition was 6.01% in experiment [1]; 6.55% in [2]; 6.45% in experiment [3]; 3.08% in experiment [4]; 7.14% in [5]; 3.07% in [6]. Further, the inhibition in experiment [7] stood at 4.91%; in experiment [8], 3.17%; in [9], 6.34%; in experiment [10] it was 0.81%.

As to `Nc1nccc(-c2c(-c3ccc(F)cc3)ncn2C2CCNCC2)n1`, the inhibition was 29.1% and 38.3% in experiment [1]; -2.12% and 2.32% in [2]; 17.6% and 25.6% in experiment [3]; -1.2% and -1.11% in experiment [4]; -1.21% and 1.73% in [5]; -2.2% and 1.13% in experiment [6]. The inhibition in experiment [7] was 3.3% and 1.57%; in experiment [8], -1.45% and 1.45%; in experiment [9], -1.91% and 2.45%; in experiment [10], -0.99% and 1.19%.

In the case of `CN(C)CCNC(=O)Nc1ccc(N(C)c2ccnc(Nc3ccc(CS(C)(=O)=O)cc3)n2)cc1`, the inhibition stood at 6.51% in experiment [1]; 4.97% in [2]; 5.75% in experiment [3]; 3.82% in experiment [4]; 4.38% in experiment [5]; 1.71% in experiment [6]. Moreover, the inhibition in [7] was 3.5%; in [8] it was 0.73%; in [9], 0.09%; in experiment [10], 3.43%.

Consider `COc1cc2c(cc1Nc1nc(Nc3cccc(F)c3C(N)=O)c3cc[nH]c3n1)N(C(=O)CN1CCN(C(C)C)CC1)CC2`, for which the inhibition was determined as 8.82% in experiment [1]; 3.64% in experiment [2]; 8.43% in [3]; 4.61% in [4]; 10.1% in experiment [5]; 3.86% in [6]. Besides, the inhibition in experiment [7] stood at 5.6%; in experiment [8], 2.44%; in experiment [9], 2.36%; in experiment [10], 0.72%.

`NS(=O)(=O)c1ccc(N/N=C2\C(=O)Nc3ccc(C(=O)NCc4ccncc4)cc32)cc1`: the inhibition in experiment [1] turned out to be 18.5%; in [2], 4.33%; in experiment [3], 16.4%; in experiment [4] it was 5%; in [5] it was 19.3%; in [6], 5.42%. Moreover, the inhibition in experiment [7] is 18.4%; in experiment [8] it was 6.16%; in experiment [9], 15.5%; in [10] it was 0.63%.

Turning to `CS(=O)(=O)CCNCc1ccoc1-c1ccc2ncnc(Nc3ccc(OCc4ccccc4)cc3)c2c1`, the inhibition in [1] is 1.7%; in experiment [2], 0.9%; in experiment [3] it was 1.39%; in experiment [4] it was -0.04%; in experiment [5], 0.54%; in experiment [6], -0.54%. In addition, the inhibition was -1.25% in experiment [7], 0.33% in [8], -0.34% in [9] and -1.21% in experiment [10].

The inhibition is the change of the read-out against control, counted positive when it falls.

For the origin of these results see ChEMBL document CHEMBL1961873, “Compounds: GSK PKIS; Assays: Nanosyn kinase panel” (2012).
